High-throughput results from PubChem.
The list is not random: actives were taken first. Their share in the collection is about 19%.
CHX counter = counter-screen hit for Shiga toxin inhibitors, cycloheximide; cell reporter, cycloheximide protein synthesis inhibition counterscreen; max response, %; 12% of 300,000 active; in the data active = max response mostly above about 13%, no sharp cut-off; inactive = mostly below about 14%; note: read at 38.3 µM for the half of the compounds with a filed dose; 0% is about no effect
Marburg entry inh = Marburg virus entry inhibition | Marburg virus pseudotyped entry inhibition, cell reporter | Potency, µM (highest dose often 37.8 µM), inactives show at the top dose activity change, negative = inhibition, actives largely listed as inhibitors | 1.8% of 300,000 active; calls by dose curve; tested in HEK293 cells; note: potency is the fitted concentration of half-maximal effect; % is set by controls: 0 for no effect and ±100 for the full control effect
Pf growth 48h = P. falciparum growth inhibition at 48 hours (one generation). Potency, µM (top dose mostly 28.7 µM), without a hit: top-dose activity change, negative = inhibition, actives largely listed as inhibitors. P. falciparum luciferase growth in erythrocytes, 48 h. 5.9% of 310,000 active; note: potency is the fitted concentration of half-maximal effect; % is set by controls: 0 for no effect and ±100 for the full control effect
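A one-generation exposure of luciferase-tagged malaria parasites in RPMI 1640/Albumax erythrocyte culture, 37 C and 5% CO2. Inhibition is inferred from decreased luminescence after adding detection reagent.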
Shiga toxin inh = blocks Shiga toxin action in Vero cells | Vero cells, Shiga toxin protein synthesis inhibition reporter | inhibition, % at 38.7 µM | 9.2% of 290,000 active; in the data active = inhibition mostly above about 28%, no sharp cut-off; inactive = mostly below about 43%; note: 0% is about no effect
Pf growth 96h = P. falciparum growth inhibition at 96 hour, primary screen for plastid delayed-death inhibitors | P. falciparum luciferase reporter growth, 96 h | Potency, µM (highest dose often 28.7 µM), inactives show at the highest dose activity change, negative = inhibition, hits mostly inhibitors | 6.9% of 320,000 active; note: potency is the fitted concentration of half-maximal effect; % is set by controls: 0 for no effect and ±100 for the full control effect
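Two parasite generations (96 h, 37 C, 5% CO2) of compound exposure in infected erythrocytes (0.05% parasitemia, 2% hematocrit). Luciferase-reporter P. falciparum; decreased luminescence indicates inhibited growth, aimed at apicoplast-acting delayed death.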
LASV entry inh = inhibitors of Lassa virus binding or cell entry | Lassa virus pseudotype entry inhibition, cell reporter | Potency, µM (titrated, usually from 37.9 µM), without a hit: at the top dose activity change, negative = inhibition, hits mostly inhibitors | 1.2% of 300,000 active | AID 540256; calls by dose curve; tested in HEK293 cells; note: potency is the fitted concentration of half-maximal effect; % is set by controls: 0 for no effect and ±100 for the full control effect; nearly all actives have a fitted effect of over 50% in size
Numbers without * were called inactive; i = inactive; ? = inconclusive; nt = not tested or not shown; [ ] = another dose, or the depositor's remark. Unless noted, calls come from the whole dose curve; as a rule, active = well fitted inhibition curve with a large enough effect; inconclusive = small, poorly fitted or top-dose-only effect, or another doubt; inactive = no such curve, though single readings can be large or run the other way.

SMILES | CHX counter | Marburg entry inh | Pf growth 48h | Shiga toxin inh | Pf growth 96h | LASV entry inh
CCc1ccc2[nH]c(=O)c(CN(CCN(CC)CC)C(=S)NCc3ccco3)cc2c1 | -1.7 | nt | 9.28µM* | -2.5 | 18.8% | nt
O=S(=O)(CCc1nc2ccccc2s1)c1ccc2ccccc2c1 | 32.2* | 2.5% | nt | 118.0* | -5.3% | 1.7%
COc1ccc(-c2nc3ccccc3s2)cc1NC(=O)c1cc(OC)c(OC)c(OC)c1 | nt | ? | nt | nt | nt | 19.0%[46.1 µM]
COCC(=O)N(Cc1cc2ccc(C)cc2[nH]c1=O)c1cccc(C)c1 | 0.6 | nt | ? | -5.5 | ? | nt
CCS(=O)(=O)c1ccc(-c2cccc(NC(=O)c3ccco3)c2)nn1 | nt | -14.3% | ? | nt | ? | 0.0%
Cc1nc(SCC(=O)CC(=O)OC(C)C)c(C#N)c(C)c1C | 19.1 | -12.7% | -18.6% | 22.1 | -2.9% | 7.6%
COc1cc(Cl)c(C)cc1NC(=O)Cn1cc(S(=O)(=O)N2CCC(C)CC2)c2ccccc2c1=O | nt | -14.7%[46.1 µM] | nt | nt | nt | -0.3%[46.1 µM]
O=C(C1=C[C@H](C2CCCCC2)C[C@H](OCc2ccc(CO)cc2)O1)N1CCOCC1 | 0.7 | nt | -6.7% | 13.4 | ? | nt
CC1SC(c2ccc(Cl)cc2Cl)NC1=O (stereo unspecified) | -6.4 | -17.1%[46.1 µM] | -14.5% | -0.8 | 99.6% | ?
Cc1ccc(S(=O)(=O)N(CCc2ccccc2)CC(=O)Nc2cc(C)ccc2C)cc1 | nt | nt | nt | nt | nt | 9.4%[46.1 µM]
Cc1cccc(C)c1NC(=O)c1c(-c2ccccc2)noc1C | -5.5 | -18.3% | nt | -19.5 | -29.3% | -1.2%
COc1ccccc1Nc1nc(-c2ccccc2)nc2ccccc12 | -1.0 | nt | 6.2% | -5.5 | -1.2% | nt
CCN(c1ccc2c(c1)OCO2)S(=O)(=O)c1cc(Br)cc2c1N(C(C)=O)CC2 | -2.6 | 9.0% | ? | 15.0 | 9.28µM* | 20.3%
CN(C)CCCNc1c2c(nc3ccccc13)CCC2 | 8.6 | nt | 10.4µM* | 16.2 | 1.7% | nt
NNc1nc(-c2ccccc2)cs1 | 34.2* | ? | 35.6% | 93.4 | ? | 9.9%[46.1 µM]
COc1ccc(N(CC(=O)NCc2ccccc2)S(C)(=O)=O)cc1 | 31.3* | 2.6% | 27.4% | 51.6* | -0.3% | 6.1%
COc1ccc(CNC(=O)C2CC(c3ccc(OC)cc3)=NO2)cc1 (stereo unspecified) | -2.2 | -6.4% | -11.4% | -5.1 | nt | -17.0%[14.3 µM]
CSCC[C@H](NC(=O)OC(C)(C)C)C(=O)N/N=C/c1c(C)[nH]c(=O)[nH]c1=O | -2.6 | -21.2% | 0.6% | -4.9 | 1.4% | 12.9%
C[C@@]12C(=O)OC(=O)[C@]1(C)C1CCC2O1 | nt | nt | 2.94µM* | nt | 1.85µM* | nt
O=C(c1cc(-c2ccncc2)nc2ccccc12)N1CCN(c2ncccn2)CC1 | nt | 1.12µM* | nt | nt | nt | -13.5%
O=C(CNC(=O)C12CC3CC(CC(C3)C1)C2)NC1=NCCS1 | -2.9 | 27.3% | -12.1% | -1.6 | nt | -10.8%
CCc1c(C)[nH]c2c1C(=O)[C@H](CN1CCOCC1)CC2 | nt | nt | -7.6%[12.8 µM] | nt | -3.8%[12.8 µM] | nt
Cc1nc(SCc2ccccc2)c2ccsc2n1 | -1.3 | -13.9%[46.1 µM] | 2.3% | -5.2 | 13.6% | ?
COc1ccc(/C=C/c2ccccc2)cc1[C@H]1[C@@H]2C=CCC[C@@]2(C)C(=O)N1Cc1ccccc1 | 20.2* | nt | 10.4µM* | 44.4* | ? | nt
CCCN1C(=O)c2oc3cc(C)cc(C)c3c(=O)c2C1c1ccc(F)cc1 (stereo unspecified) | nt | -7.0%[46.1 µM] | nt | nt | nt | 5.2%[46.1 µM]
SMILES | CHX counter | Marburg entry inh | Pf growth 48h | Shiga toxin inh | Pf growth 96h | LASV entry inh
O=C(NCc1cccnc1)C1c2ccccc2C(=O)N1Cc1ccco1 (stereo unspecified) | -1.2 | 14.1% | 9.9% | -9.8 | nt | 15.6%
COc1ccc(-c2ccc(N(C)C)cc2)cc1C1C2C=CCCC2(C)C(=O)N1Cc1ccccc1 (stereo unspecified) | 20.9 | nt | nt | 24.7 | nt | nt
FC(F)(F)c1ccc(CN2C[C@@H]3C(c4ccc(Cl)nc4)C4(c5ccccc5)CC3(C4)[C@H]2c2ccccc2)cc1 (stereo partly specified) | -3.2 | nt | 11.7µM* | -7.3 | ? | nt
O=c1cnnc(Nc2ccc(F)cc2)[nH]1 | -1.8 | 1.1%[46.1 µM] | 4.5% | 21.6 | -41.2% | 16.1%[46.1 µM]
C/C(=N\NC(=O)c1ccccc1Cl)c1c(O)n(C2CCCCC2)c(=O)[nH]c1=O | 32.4* | nt | -2.4% | 35.1* | -4.1% | nt
O=C(NCCCN1CCN(c2ccccc2F)CC1)C1CCN(S(=O)(=O)c2cccs2)CC1 | -4.1 | -9.6% | -2.1% | -11.0 | 116.3% | -16.0%
CC1(C)CC(=O)c2cnc(NC(=O)CSc3nc4ccccc4o3)nc2C1 | 15.9* | 9.9% | 45.1% | 54.7 | 25.0% | ?
O=S(=O)(c1cccc(Br)c1)N1CCN(C(=S)NCC2CCCO2)CC1 (stereo unspecified) | nt | -20.4% | ? | nt | ? | -6.4%
COc1ccc(-c2[nH]ncc2CN2CCCC(C(=O)c3cccc(OC)c3)C2)cc1 (stereo unspecified) | -3.6 | ? | -14.7% | -7.7 | 2.7% | -18.5%[46.1 µM]
CCCC1COC(Cn2cncn2)(c2ccc(Cl)cc2Cl)O1 (stereo unspecified) | -11.5 | -17.2% | 11.7µM* | -14.1 | 10.4% | ?
